25 compounds from the supplement of paper PMC6331611 can be followed below.

Structures are written as SMILES. ± gives the standard deviation of the averaged measurements. In all, about 1,600 compounds were measured (“normalized growth (OD600, IQM-normalized) in LPM”: median about 1, lowest 2% from about 0.014 on). What follows is part of a selection rich in the lowest values, with near analogues and random picks from the rest.

The test system of this assay is Salmonella enterica serovar Typhimurium SL1344. The assay can be described thus: normalized growth (OD600, IQM-normalized) in LPM (fraction of plate interquartile mean); higher = more bacterial growth (less inhibition). The note with it: LPM pH 5.8; 10 µM; 16 h.
Turning to `C[CH2][Hg][S]c1ccccc1C(=O)[O-].[Na+]`, the normalized growth is 0.00984 ± 0.0003.
Then `O=C1CCO1`, with 0.959 ± 0.039.
Regarding `CC(C)=CC1C(C(=O)OCc2cccc(Oc3ccccc3)c2)C1(C)C` (stereo not given), the normalized growth turned out to be 0.894 ± 0.04.
The result for `Oc1ccc2c3c1O[C@H]1[C@@H](O)CC[C@@]4(O)[C@@H](C2)N(CC2CCC2)CC[C@]314` reads 0.92 ± 0.12.
Then `NP(N)(=O)NC(=O)c1ccc(F)cc1`, with 1.06 ± 0.017; and `O=[N+]([O-])C(Br)(CO)CO`, with 0.786 ± 0.02; and `Oc1cc(Cl)ccc1Oc1ccc(Cl)cc1Cl`, with 0.00811 ± 0.00016.
The result for `CCOP(=S)(OCC)Oc1nc(Cl)c(Cl)cc1Cl` reads 1.33 ± 0.11; that for `Oc1ccc(Cl)cc1`, 0.971 ± 0.012.
`NC(=O)C[S+]([O-])C(c1ccccc1)c1ccccc1` (stereo not given) yielded a normalized growth of 0.865 ± 0.082.
The result for `[O-][n+]1ccccc1[S-].[O-][n+]1ccccc1[S-].[Zn+2]` reads 0.00799 ± 0.00024; that for `C[N+]12CCC(CC1)C(OC(=O)C(O)(c1ccccc1)c1ccccc1)C2` (stereo not given), 1.05 ± 0.026; that for `CC(C)C[C@H]1C(=O)N2CCC[C@H]2[C@]2(O)O[C@](NC(=O)[C@@H]3C=C4c5cccc6[nH]c(Br)c(c56)C[C@H]4N(C)C3)(C(C)C)C(=O)N12`, 0.947 ± 0.03.
Regarding `CC(=O)[O][Hg][c]1ccccc1`, the normalized growth stood at 0.0096 ± 0.00029.
The result for `CC[C@H]1CN2CC[C@H]1C[C@@H]2[C@@H](O)c1ccnc2ccc(OC)cc12` reads 0.912 ± 0.022.
The result for `O=C([O-])Cc1ccccc1.[Na+]` reads 1.14 ± 0.026.
The result for `Oc1ccc(Cl)cc1Cc1cc(Cl)ccc1O` reads 0.895 ± 0.086; that for `CCCCOC(=O)c1ccccc1C(=O)OCCCC`, 1.363 ± 0.0046.
`CC(C)(O)C(Cl)(Cl)Cl` gave a normalized growth of 1 ± 0.032.
Then `CC(Cc1ccc(O)cc1)NCC(O)c1cc(O)cc(O)c1` (stereo not given), with 1.087 ± 0.0059.
Then `Cc1ccc(O)cc1.Cc1cccc(O)c1.Cc1ccccc1O`, with 0.955 ± 0.19; and `CCn1cc(C(=O)O)c(=O)c2cc3c(cc21)OCO3`, with 0.00952 ± 0.00073; and `C[N+]1(C)CCCC(OC(=O)C(O)(c2ccccc2)c2ccccc2)C1` (stereo not given), with 1.1 ± 0.011.
Then `O=[N+]([O-])O[C@@H]1CO[C@H]2[C@@H]1OC[C@@H]2O`, with 1.11 ± 0.026; and `Oc1noc2c1CCNC2`, with 0.948 ± 0.041.
